# Shiga toxin inh: inhibitors of Shiga toxin in Vero cells | Vero cells, Shiga toxin protein synthesis inhibition reporter | inhibition, % at 38.7 µM | 290,000 tested, 9.2% active; in the data active means inhibition mostly above about 28%, no sharp cut-off; inactive means mostly below about 43%; further: 0% is about no effect
# Pf growth 96h: P. falciparum growth inhibition at 96 hours. 320,000 tested, 6.9% active. Potency, µM (top dose mostly 28.7 µM), for the others: top-dose activity change, negative = inhibition, hits mostly inhibitors. AID 504834. P. falciparum luciferase reporter growth, 96 h; further: potency means the concentration at half of the fitted maximal effect; on the % scale 0 is the no-effect control and ±100 the full control effect
#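 Erythrocytes infected with luciferase-expressing P. falciparum were dispensed at 2% hematocrit and 0.05% parasitemia (final), then incubated with compounds 96 hours at 37 C in 5% CO2. Luminescence after detection reagent addition reported growth.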
# Pf growth 48h: P. falciparum growth inhibition at 48 hours (one generation); P. falciparum luciferase growth in erythrocytes, 48 h; Potency, µM (series often up to 28.7 µM), for inactives: at the highest dose activity change, negative = inhibition, hits mostly inhibitors; 310,000 tested, 5.9% active; AID 504832; further: potency means the concentration at half of the fitted maximal effect; on the % scale 0 is the no-effect control and ±100 the full control effect
#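 Growth was read as firefly luciferase luminescence after a 48 h, 37 C, 5% CO2 exposure of compounds to reporter-bearing P. falciparum cultures (0.1% parasitemia, 2% hematocrit final) in Albumax-supplemented RPMI 1640.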
# LmPK inhibitor: blocks Leishmania mexicana pyruvate kinase activity; 290,000 tested, 0.37% active; Potency, µM (top dose mostly 57.5 µM), for inactives: top-dose activity change, negative = inhibition, actives largely listed as inhibitors; AID 1721; purified LmPK, Kinase-Glo ATP luminescence, 1 h; Q27686; further: potency means the concentration at half of the fitted maximal effect; on the % scale 0 is the no-effect control and ±100 the full control effect
# Target sequence (Q27686 whole entry, looked up): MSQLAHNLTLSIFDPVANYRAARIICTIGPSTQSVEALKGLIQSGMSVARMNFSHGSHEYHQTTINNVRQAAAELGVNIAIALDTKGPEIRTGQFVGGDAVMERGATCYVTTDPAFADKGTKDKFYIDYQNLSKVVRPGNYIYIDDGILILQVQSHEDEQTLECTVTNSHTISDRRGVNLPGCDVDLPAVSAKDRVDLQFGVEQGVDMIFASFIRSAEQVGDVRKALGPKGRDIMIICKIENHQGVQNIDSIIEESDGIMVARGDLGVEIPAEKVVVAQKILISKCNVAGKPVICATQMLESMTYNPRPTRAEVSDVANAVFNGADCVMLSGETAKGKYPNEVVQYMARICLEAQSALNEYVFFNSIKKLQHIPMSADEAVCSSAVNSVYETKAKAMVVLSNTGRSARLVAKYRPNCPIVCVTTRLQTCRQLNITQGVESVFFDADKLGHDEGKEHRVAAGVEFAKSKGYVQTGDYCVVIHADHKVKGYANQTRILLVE
#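 Purified LmPK (0.1 nM) converted ADP (0.1 mM) to ATP with PEP (0.5 mM) in imidazole buffer pH 7.2 with KCl and MgCl2, 1 h at room temperature. ATP was read by Kinase-Glo luminescence; data normalized to uninhibited and no-enzyme controls.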
# Cycloheximide cs: affects cycloheximide protein synthesis inhibition readout, counter-screen. cell reporter, cycloheximide protein synthesis inhibition counterscreen. max response, %. 300,000 tested, 12% active. AID 2314; in the data active means max response mostly above about 13%, no sharp cut-off; inactive means mostly below about 14%; further: read at 38.3 µM for the half of the compounds with a filed dose; 0% is about no effect
# * hit, by the source's call; ? = inconclusive; · = no result shown; [ ] = remark or other dose. Sampled rows, rich in hits. Any-hit rate of the full collection: about 22%. Unless noted, the call rests on the fitted dose curve; in most records, active means well fitted inhibition curve with a large enough effect; inconclusive means small, poorly fitted or top-dose-only effect, or another doubt; inactive means no such curve, though single readings can be large or run the other way.
SMILES,Shiga toxin inh,Pf growth 96h,Pf growth 48h,LmPK inhibitor,Cycloheximide cs
COc1cccc(-n2c(Cc3cc(=O)[nH]c(=O)[nH]3)nnc2SCC(=O)N2CCCCC2)c1,-6.0,33.0%,·,14.5%,-6.0
CCn1c(-c2ccc(N)cc2)nc2ccccc21,31.4,39.7%,·,3.6%,7.4
O=C(COc1ccc(Cl)cc1Br)Nc1ccncc1,46.9*,?,1.3%,1.8%,57.6*
CN(C)C(=O)c1cc(C(=O)c2ccc(Cl)cc2Cl)c[nH]1,98.8*,83.8%,·,5.8%,51.0*
Cc1ccc2nc(/N=C(\N)NC(=O)NC3CCCCC3)nc(C)c2c1,3.2,?,?,-2.0%,10.0
O=C(Nc1ccccc1C(=O)NCC1CCCO1)c1ccc(Cl)cc1 (configuration not stated),-4.6,?,?,-9.9%,-4.1
Cc1ccc(C(=O)N2CCN(c3ccc(F)cc3)CC2)cc1S(=O)(=O)N1CCCCC1,-3.8,9.28µM*,?,1.3%,0.9
Cc1ccc(NC(=S)N2CCN(S(=O)(=O)c3ccccc3)CC2)cc1,-10.6,?,-1.1%,-6.9%,0.5
CCCCCCCNC(=O)C1(CC2CC(c3ccc(Cl)cc3)=NO2)CCN(C(=O)C2CCCC2)CC1 (configuration not stated),-10.0,9.28µM*,-29.3%,-2.6%,-1.1
CCn1ccc(C(=O)Oc2ccc(Cl)cc2)n1,56.4*,8.0%,21.1%,-1.5%,21.6*
COC(=O)[C@]1(Cc2ccccc2)N[C@H](c2ccc(-c3ccc(Cl)c(Cl)c3)cc2)[C@@H]2C(=O)N(C)C(=O)[C@@H]21,·,9.28µM*,5.86µM*,·,·
O=C(Nc1ccc(Cl)cc1)Nc1ccc(S(=O)(=O)Nc2ncccn2)cc1,-6.7,31.9%,-28.2%,0.4%,-3.7
COC(=O)c1cccc(C23CC4(C2)[C@H](CN(Cc2ccc(-c5ccccc5)cc2)[C@@H]4c2ccccc2)C3c2ccccc2)c1 (some centres not stated),3.6,1.65µM*,11.7µM*,5.7%,-3.6
CSc1ccccc1NC(=O)NCCCl,-5.7,-11.3%,50.7%,3.0%,7.8
CCCCCCC(C)(C)c1ccc([C@@H]2C[C@H](O)CC[C@H]2CCCO)c(O)c1,·,5.22µM*,4.65µM*,·,·
CC(OCC(O)CN(C)CCOc1ccccc1)c1ccc(Cl)cc1 (configuration not stated),-6.5,11.7µM*,?,-1.1%,-2.2
Cc1ccc(CN2C(=O)CCC2C(=O)NCc2ccc(F)cc2)cc1 (configuration not stated),-17.0,52.2%,39.6%,-3.8%,-3.9
O=C(c1ccc2c(c1)OCO2)N1CCN(c2ccccc2F)CC1,28.9,·,20.3%,6.5%,22.0*
Cc1cc(NC(=O)c2ccco2)ccc1-n1cnnn1,112.6*,-12.0%,136.8%,-0.7%,45.5*
COc1ccc(Cl)cc1NC(=O)C/C(C)=N/NC(=O)c1ccccc1Cl,·,13.1µM*,-8.6%,5.5%,12.4
CCN(Cc1ccccc1)c1ccc(N=Nc2nn(C)c(C)c2[N+](=O)[O-])cc1,23.6,?,1.65µM*,-6.7%,17.2*
C=C(C)COc1ccc(-c2n[nH]c(C)c2Oc2ccccc2OC)c(O)c1,14.8,4.65µM*,5.22µM*,3.5%,-1.5
CC(=O)NC(CC(=O)N1CCN(C(C)=O)CC1)c1ccccc1 (configuration not stated),-20.2,3.4%,13.7%,-0.6%,6.4
CS(=O)(=O)Nc1cccc(C2=NN(S(C)(=O)=O)C(c3ccccc3)C2)c1 (configuration not stated),27.2,51.8%,10.6%,12.1%[11.5 µM],9.5
COc1ccc(CN2CCN(Cc3cccn3-c3ncccn3)CC2CCO)c(C)c1C (configuration not stated),-2.9,?,?,1.6%,-1.5
SMILES,Shiga toxin inh,Pf growth 96h,Pf growth 48h,LmPK inhibitor,Cycloheximide cs
O=C(NC1CCCC1)C(c1ccccn1)N(C(=O)c1csnn1)c1ccc(F)cc1 (configuration not stated),24.8,4.6%,3.8%,-4.4%,3.9
O=S(=O)(Nc1cc(Cl)cc(Cl)c1)N1CCOCC1,-6.4,2.7%,4.2%,5.6%,3.6
COc1ccc(C(=O)NCC(=O)NCCc2c[nH]c3ccccc23)cc1OC,13.3,?,11.1%,2.4%,1.2
CC(=NCCCO)c1c(O)[nH]c(=O)[nH]c1=O,-12.4,42.0%,53.1%,-1.9%,4.8
Fc1ccccc1-n1cn[nH]c1=S,68.7*,56.6%,50.4%,0.3%,28.3*
CC(=O)c1c[nH]c(C(=O)NC2CCCCCC2)c1,-2.8,?,5.0%,-7.9%,0.9
Cc1ccc(N2C(=O)C3CC(c4ccccc4)=C4C5C=CC(C6C(=O)N(c7ccc(C)cc7C)C(=O)C56)C4C3C2=O)c(C)c1 (configuration not stated),-23.8,·,2.08µM*,1.5%,-5.5
N[C@@H](CSSC[C@H](N)C(=O)O)C(=O)O,-4.8,·,·,·,-5.1
CCCCCCCC(=O)Nc1cc(C(=O)NCc2ccc(C)cc2)ccc1N1CCC2(CC1)CC(c1cccc(Br)c1)=NO2,·,45.7%,-2.6%,·,·
CCn1cnc2cc(NS(=O)(=O)c3ccc(OC)c(OC)c3)ccc21,-4.9,1.1%,-1.9%,-0.7%,-1.8
N#Cc1nc(-c2ccc(Cl)cc2)oc1N1CCCCC1,27.0,33.3%,16.1%,3.9%,6.0
CN(C)CCCN(C(=O)c1ccc(S(=O)(=O)N2CCCCCC2)cc1)c1nc2c(F)cc(F)cc2s1,·,-2.1%,?,·,·
COc1ccc(NC(=O)/C(C#N)=C/c2ccc(-c3ccc(Cl)c(C(=O)O)c3)o2)cc1,-11.1,?,-19.6%,-6.8%,-0.7
COc1ccc(N2CCN(C(=O)c3ccc4nc(N5CCCCC5)sc4c3)CC2)cc1,44.0*,4.9%,18.0%,-1.8%,52.8*
S=C(NCCc1ccccc1)N/N=C/C1CCCCC1,19.2,?,10.5%,-4.3%,15.4*
CC(=O)Nc1ccc(N2C(=O)CSC2c2cccc([N+](=O)[O-])c2)cc1 (configuration not stated),-15.1,44.6%,6.6%,-4.3%,5.5
COc1ccc(NS(=O)(=O)c2cc(NC(=O)/C=C/c3ccccc3OC)ccc2N2CCCCC2)cc1,17.0,1.04µM*,1.04µM*,-2.7%,-2.0
COc1ccc(Nc2nnc(SCC(=O)NC3CC3)s2)cc1,·,?,-21.0%,·,·
CCOC(=O)c1ccc(NC(=O)CN(C)S(=O)(=O)c2ccc(Br)s2)cc1,22.8,20.3%,?,0.7%,16.4*
CCCCCCC(=O)NC(Nc1ccc(S(N)(=O)=O)cc1)C(Cl)(Cl)Cl (configuration not stated),18.7,-15.2%,-7.0%,-1.5%,-2.6
Cc1ccc(NC(=O)N(Cc2ccc3c(c2)OCO3)Cc2cc3cc4c(cc3[nH]c2=O)OCCO4)cc1,-17.0,·,1.31µM*,3.0%,1.6
Cc1cc(C)c(S(=O)(=O)N2CCN(c3ccc([N+](=O)[O-])c(NCC4CCCO4)c3)CC2)c(C)c1 (configuration not stated),-11.5,?,28.7%,4.5%,-1.8
Cc1nc2cc(-c3ccc(Br)cc3)[nH]n2c(=O)c1Cl,-3.4,9.28µM*,?,-4.1%,-3.8

# High-throughput results (PubChem BioAssay)
